Compound activity: PubChem, National Center for Advancing Translational Sciences (NCATS)
Only some compounds are listed: those with a hit (about 12% of all), similar ones and a draw of the others.
JMJD2A Tudor: qHTS Assay for Inhibitors of JMJD2A-Tudor Domain; Lysine-specific demethylase 4A (Homo sapiens), O75164; AlphaScreen JMJD2A-Tudor / H3K4me3 peptide binding; Potency, µM (titrated, usually from 114 µM), for the others: top-dose activity change, negative = inhibition, hits mostly inhibitors; actives 4.4% (n = 390,000); AID 504339, 2011; also: % is scaled to controls: 0 for no effect and ±100 for the full control effect; nearly all actives have a fitted effect of over 50% in size
HP1b binding inh: HTS for Inhibitors of HP1-beta Chromodomain Interactions with Methylated Histone Tails | actives 0.56% (n = 390,000) | AlphaScreen HP1-beta / biotin-H3K9me3 peptide binding | Potency, µM (series often up to 114 µM), for the others: top-dose activity change, negative = inhibition, usual class: inhibitors | AID 540317, 2011 | Chromobox protein homolog 1 (Homo sapiens), P83916; also: nearly all actives have a fitted effect of over 70% in size
Target sequence (P83916 whole entry, looked up): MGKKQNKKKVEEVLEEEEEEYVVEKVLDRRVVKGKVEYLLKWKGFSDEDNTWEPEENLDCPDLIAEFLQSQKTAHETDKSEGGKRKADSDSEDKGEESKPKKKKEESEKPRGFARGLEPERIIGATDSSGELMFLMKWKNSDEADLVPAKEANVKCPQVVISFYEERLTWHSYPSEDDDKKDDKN
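Compound inhibition of the preformed complex between 50 nM HP1-beta and 50 nM biotinylated H3K9me3 peptide was read by AlphaScreen. Buffer was PBS pH 7.4 with 0.01% Tween-20. Incubations ran 30 min at room temperature, with 10 ug/mL donor/acceptor beads.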
G9a block: qHTS Assay for Inhibitors of Histone Lysine Methyltransferase G9a | Histone-lysine N-methyltransferase EHMT2 (Homo sapiens), Q96KQ7 | G9a H3K9 monomethylation, AlphaScreen, 2 h | Potency, µM (titrated, usually from 102 µM), without a hit: at the top dose activity, negative = inhibition, hits mostly inhibitors | actives 8.8% (n = 350,000); also: % is scaled to controls: 0 for no effect and ±100 for the full control effect; nearly all actives have a fitted effect of over 75% in size
Target sequence (Q96KQ7 913-1193 limits assumed): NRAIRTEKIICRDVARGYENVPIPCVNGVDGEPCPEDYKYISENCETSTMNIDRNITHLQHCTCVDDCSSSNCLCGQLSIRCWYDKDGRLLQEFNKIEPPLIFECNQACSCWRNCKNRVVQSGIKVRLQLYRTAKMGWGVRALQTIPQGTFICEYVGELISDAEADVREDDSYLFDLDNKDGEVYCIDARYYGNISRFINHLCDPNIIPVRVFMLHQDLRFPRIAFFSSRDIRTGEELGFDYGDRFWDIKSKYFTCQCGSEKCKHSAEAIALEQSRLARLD
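Step 1: enzyme (final 20 nM) with compound, 15 min RT. Step 2: substrate peptide 500 nM and SAM 20 uM, 2 h RT. Step 3: anti-H3K9me1 antibody and AlphaScreen beads, 10 min, then plate read.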
Sfp inh: qHTS Assay for Inhibitors of Bacillus subtilis Sfp phosphopantetheinyl transferase (PPTase). 4'-phosphopantetheinyl transferase ffp (Bacillus subtilis), Q9F4F7. Biochemical Sfp PPTase activity, qHTS. Potency, µM, without a hit: largest response in the series, negative = inhibition, usual class: inhibitors. actives 3.5% (n = 310,000);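 also: the enzyme is Sfp with the accession as filed and its product quenches rhodamine fluorescence; 0% = enzyme reaction without inhibitor and -100% = no enzyme wells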
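With Hepes-Na pH 7.6 buffer containing 10 mM MgCl2, Sfp (15 nM) modified BHQ-2-YbbR (12.5 uM) using rhodamine-CoA (5 uM). Two reads 30 minutes apart at 525/598 nm yielded each well's rate.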
BAZ2B inh: qHTS Assay for Inhibitors of BAZ2B; Bromodomain adjacent to zinc finger domain protein 2B (Homo sapiens), Q9UIF8; AlphaScreen BAZ2B-H3K14Ac peptide displacement; Potency, µM (series often up to 114 µM), inactives show top-dose activity change, negative = inhibition, usual class: inhibitors; actives 4.4% (n = 360,000); AID 504333, 2011; also: % is scaled to controls: 0 for no effect and ±100 for the full control effect; nearly all actives have a fitted effect of over 60% in size
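BAZ2B (50 nM) with biotin-H3(5-23)K14Ac peptide (50 nM) in PBS pH 7.4, 0.01% Tween-20, preformed 30 min, then compound 30 min at room temperature; top concentration 110uM. AlphaScreen streptavidin donor/nickel chelate acceptor beads (10 ug/mL final), 20 min dark, signal read.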
Starred values were filed as active, the others as inactive; ? = inconclusive; / = no result shown; ! = repeats disagree; [ ] = remark or other dose. Calls follow the shape of the dose curve; as a rule, active = well fitted curve in the direction sought with a large enough effect; inconclusive = small, poorly fitted or top-dose-only effect, or another doubt; inactive = no such curve, though single readings can be large; an effect the other way counts as inactive or inconclusive. Potency is read from the fitted curve at half-maximal effect.

SMILES	JMJD2A Tudor	HP1b binding inh	G9a block	Sfp inh	BAZ2B inh
CCN(Cc1ccccc1)C(=O)CSc1ncn[nH]1	-21%	-3%	45µM*	-10%	-5%
Cc1ccc2c(c1)c1c3n2CCN(CCC(=O)O)C3CCC1 (stereo unspecified)	-17%	27%	45µM*	11%	?
COC(=O)c1ccc2c(=O)[nH]c(CN3c4ccccc4CC3C)nc2c1 (stereo unspecified)	-30%	8%	11µM*	-20%	-29%
CC(C)(C)C(=O)NCCc1csc2nc(-c3ccc(F)cc3)nn12	8%	27%[57 µM]	0%[59 µM]	/	7%
CC(=O)C1=C(O)C(=O)N(CCO)C1c1ccccc1 (stereo unspecified)	-17%	17%	?	18%	?
Cc1ccc(CNC(=O)CN2CCCC(C)C2)cc1 (stereo unspecified)	-4%	20%	13%	2%	35%
O=C(O)CCc1nn2c3ccccc3n(CC(=O)O)c2nc1=O	-1%	22%	50µM*	-2%	2%
COc1ccc(OC)c(CCNC(=O)CSc2ccsc2[N+](=O)[O-])c1	45µM*	-6%	32µM*	5%	?
CN(Cc1ccccc1)C(=O)c1ccc(CSc2nc3cccnc3n2Cc2ccccc2F)cc1	5µM*	?	4.5µM*	/	25µM*
Fc1ccc2c(c1)C1C=CCC1C(c1cc3c(cc1Br)OCO3)N2 (stereo unspecified)	45µM*	-24%	-39%[12.7 µM]	?	-36%[57.1 µM]
Cn1cccc1-c1cc(C(=O)N/N=C/c2cccc(O)c2)[nH]n1	?	?	45µM*	-18%	45µM*
COc1ccc2o/c(=N\O)c(C(=O)Nc3ccccc3OC)cc2c1	-25%	5%	1.6µM*	50µM*	-24%
COc1cc(/C=C2\SC(N3CCC(C)CC3)=NC2=O)ccc1O	-20%	2%	-26%	-3%	-13%
O=C(Nc1ccc(F)cc1)c1ccc2ncsc2c1	-2%	45%	35µM*	?	-2%
CCN1CCN(C(=O)C(=O)c2cn(CC(=O)N3CCCCCC3)c3ccccc23)CC1	-18%	3%	50µM*	0%	-14%
C=C1CCN(C(CC(C)C)C(=O)NCc2ccc(OC)cc2)S(=O)(=O)c2ccccc21 (stereo unspecified)	-9%	15%	/	-5%	/
COc1ccc(-n2nc(C(=O)NCCc3ccc(Cl)cc3)c3c4ccccc4n(C)c3c2=O)cc1	6%	27%	4%[59 µM]	/	/
CCOc1cc2c3c(c1)C1(OCCO1)C(=O)N3C(C)(C)CC2C (stereo unspecified)	-23%	4%	-21%[12.7 µM]	-10%	-10%
CC1(C)CCC2=C(O1)c1ccccc1C(=O)C2=O	/	/	14µM*!	63µM*!	/
Cc1cc(C(=O)CN2C(=O)C(=O)N(Cc3ccco3)C2=O)c(C)n1CCc1ccc(F)cc1	-31%	14%	-7%[12.7 µM]	/	-23%
Cc1ccc(C)c(NC(=O)CSc2nnc(CNC(=O)c3ccccc3)n2-c2ccccc2)c1	-4%	40%	-5%[59 µM]	/	-14%
Cc1nc(C)c(N)c(=O)[nH]1	-9%[11.4 µM]	29%	50µM*	5%	-28%
CCCn1c2ccccc2c2cnn(CC(=O)NCCc3ccc(S(N)(=O)=O)cc3)c(=O)c21	8%	21%	3%[59 µM]	/	-2%
CCCCOc1ccc(C(=O)NNC(=S)NC(=O)CC)cc1	?	39%	20µM*	-5%	9%
CCCCNC(=S)NCc1ccc2c(c1)cc(C)n2C	?	-7%	?	4%	45µM*
SMILES	JMJD2A Tudor	HP1b binding inh	G9a block	Sfp inh	BAZ2B inh
Cc1ccc(S(=O)(=O)CC(=O)N2CCN(c3ccc(F)cc3)CC2)cc1	-9%	21%[57 µM]	53%	14%	1%
Cc1oncc1C(=O)NC(C)C	6%	38%	45µM*	25%	4%
O=C(O)c1cc(NS(=O)(=O)c2ccc(NC3CCCCC3)c([N+](=O)[O-])c2)cc(C(=O)O)c1	-28%	12%	?	8%	-13%
CCn1c(C)cc(/C=C2\NC(=O)N(CC(=O)Nc3ccc(F)cc3)C2=O)c1C	?	-5%	/	2%	?
CCOc1nc(NCc2ccco2)nc(Nc2ccc(OC)cc2)n1	-16%	-7%	?	2%	50µM*
FC(F)(F)c1cc(CN2CC3(CCNCC3)C2)cc(C(F)(F)F)c1	/	/	5%[12.7 µM]	0%	/
CC(Sc1nnc(N)s1)C(=O)NCc1ccc2c(c1)OCO2 (stereo unspecified)	-16%	26%	14%[12.7 µM]	/	0%
O=c1oc2ccc(Cl)cc2nc1/C=C(\O)c1cccs1	?	-1%	3.2µM*	?	50µM*
Cc1cccc(OCC(=O)Nc2ccc3c4c(cccc24)CC3)c1C	?	-12%	-7%[59 µM]	-8%	-5%
CS(=O)(=O)c1ccc2c(c1)sc1nc(=O)c(/C=C3/C=CC(=O)C(O)=C3)c(N)n12	7.1µM*	16µM*	5µM*	32µM*	14µM*
CCOC(=O)C(=CNc1ccc(-c2ccco2)c(Cl)c1)C(=O)OCC	7%	9%	/	28µM*	-31%
CCN(CC)c1ccc(CNc2ccc3c(c2)ncn3C(C)(C)C)cc1	14µM*	?	14µM*	?	11µM*
COc1cc(C(C#N)N2N=C(c3ccccc3)CC2c2ccccc2)ccc1O (stereo unspecified)	-19%	17%	-48%[59 µM]	-2%	23%
c1ccc(OCCCn2ccnc2)cc1	-15%	15%	/	-5%	1%
Cc1occc1C(=O)Nc1sccc1C(N)=O	-32%	31%	/	1%	?
COc1ccc(OC)c(CNS(=O)(=O)c2ccc(-c3cc(C(F)(F)F)on3)s2)c1	-21%	22%	-1%[59 µM]	/	1%
CCCCn1c(SCC(=O)Nc2cc(C)on2)nc2cc(S(N)(=O)=O)ccc21	-17%	20%	?	/	13%
CCc1ccccc1N1CSC2=C(C#N)C(c3cc(OC)c(OC)cc3OC)CC(=O)N2C1 (stereo unspecified)	8.9µM*	-75%	?	0.89µM*	50µM*
CCc1cccc(CC)c1NC(=O)c1cccc(N)c1	56µM*	?	36%[12.7 µM]	17%	-5%
COc1ccc(NC(=O)c2c(NCc3cccc(F)c3)sc3c2CCCC3)c(OC)c1	?	?	10µM*	/	25µM*
N#Cc1c(-c2ccccc2)cc(-c2ccccc2)nc1SCCC(=O)O	-22%	-11%	/	45µM*	3%
CC1=C(C(=O)Nc2cccnc2)C(c2ccc(F)cc2)n2nc(SCc3ccccc3)nc2N1 (stereo unspecified)	0%	21%	-2%[59 µM]	/	-34%
COc1ccccc1-c1nnc(SCC#CCOC(=O)c2ccc(F)cc2)o1	18%	/	/	/	/
CCC(C)Sc1nc2c(c(=O)[nH]c(=O)n2C)n1Cc1ccccc1Cl (stereo unspecified)	1%	7%	25µM*	-3%	-14%
CCOc1ccc(N2CC(C(=O)Nc3c(C)n(C)n(-c4ccccc4)c3=O)CC2=O)cc1 (stereo unspecified)	7%	28%	0%	19%	/
COc1cc2cncc(Cc3ccc(Cl)cc3)c2cc1OC	-17%	37%	-21%[2.33 µM]	/	-25%
Cc1ccc(N/N=C(\C#N)C(N)=S)c(C)c1	45µM*	?	10µM*	?	?
